A selection: hits, their analogues and other compounds. The true share with any hit is near 2.8%.
NSD2 inh – NSD2 (human) methyltransferase inhibition | NSD2 peptide methylation, AlphaScreen, 120 min | inhibition, % at 12.5 µM | 0.54% of 310,000 active | AID 743445; in the data active = inhibition above about 50%
Target sequence (O96028 whole entry, looked up): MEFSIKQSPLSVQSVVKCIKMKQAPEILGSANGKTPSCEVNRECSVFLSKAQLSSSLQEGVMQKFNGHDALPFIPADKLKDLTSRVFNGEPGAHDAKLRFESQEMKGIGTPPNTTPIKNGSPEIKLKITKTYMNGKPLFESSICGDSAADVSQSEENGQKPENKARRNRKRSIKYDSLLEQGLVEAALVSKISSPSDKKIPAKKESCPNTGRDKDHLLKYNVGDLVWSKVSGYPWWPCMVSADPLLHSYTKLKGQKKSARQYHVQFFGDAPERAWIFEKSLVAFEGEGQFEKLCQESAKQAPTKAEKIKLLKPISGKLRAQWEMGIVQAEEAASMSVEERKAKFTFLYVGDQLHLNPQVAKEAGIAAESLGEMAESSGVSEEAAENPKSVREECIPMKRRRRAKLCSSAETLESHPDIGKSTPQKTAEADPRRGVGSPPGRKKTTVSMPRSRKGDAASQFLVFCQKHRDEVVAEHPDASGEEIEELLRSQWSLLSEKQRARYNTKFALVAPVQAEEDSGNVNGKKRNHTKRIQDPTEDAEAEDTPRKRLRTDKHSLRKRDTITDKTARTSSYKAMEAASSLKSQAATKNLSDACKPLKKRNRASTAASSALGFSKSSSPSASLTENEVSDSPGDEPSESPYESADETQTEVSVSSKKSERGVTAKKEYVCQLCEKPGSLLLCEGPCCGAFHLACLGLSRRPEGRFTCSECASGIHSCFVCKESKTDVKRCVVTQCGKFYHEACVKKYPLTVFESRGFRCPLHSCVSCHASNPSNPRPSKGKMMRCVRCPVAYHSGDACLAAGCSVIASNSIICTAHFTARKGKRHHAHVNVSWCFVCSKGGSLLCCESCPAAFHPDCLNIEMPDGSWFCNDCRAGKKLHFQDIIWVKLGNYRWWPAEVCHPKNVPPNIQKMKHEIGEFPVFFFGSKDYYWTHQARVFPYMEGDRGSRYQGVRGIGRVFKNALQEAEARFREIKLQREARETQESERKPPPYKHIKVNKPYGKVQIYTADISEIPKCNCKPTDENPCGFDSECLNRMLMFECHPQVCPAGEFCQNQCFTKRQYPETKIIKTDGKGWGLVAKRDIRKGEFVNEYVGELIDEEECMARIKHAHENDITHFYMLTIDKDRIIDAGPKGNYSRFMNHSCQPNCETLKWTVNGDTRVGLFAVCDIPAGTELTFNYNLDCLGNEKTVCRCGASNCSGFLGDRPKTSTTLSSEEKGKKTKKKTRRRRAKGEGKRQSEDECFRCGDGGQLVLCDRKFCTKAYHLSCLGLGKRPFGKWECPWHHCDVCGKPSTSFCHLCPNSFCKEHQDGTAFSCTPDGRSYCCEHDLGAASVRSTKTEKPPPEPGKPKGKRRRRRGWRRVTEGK
Shn3 inh set2 – inhibitors of Schnurri-3 3'UTR reporter in osteoblasts | 0.52% of 360,000 active | inhibition, % at 12.5 µM | AID 588674 | Clone20 osteoblast Shn3 3'UTR firefly luciferase, 24 h;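 active = mean inhibition of at least 75% with every replicate also reaching 75%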;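 note: 0% = median of neutral control wells and 100% = pilot-screen positive control compound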
N-glyco inh – N-linked glycosylation inhibition; D54 ERlucT glycosylation luciferase reporter, 24 h; percent of 100 nM tunicamycin response; reporter increase, % at 12.5 µM; 0.23% of 360,000 active; AID 588692;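 active = mean luciferase reporter signal, scaled so untreated is 0 and the glycosylation-blocking control 100, at or above a set limit in every replicate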;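 note: luciferase carries N-glycosylation sites so blocking glycosylation raises the light; 0% = median of neutral control wells and 100% = median of 100 nM tunicamycin wells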
LMP1 NFkB inh – inhibitors of Epstein-Barr LMP1-induced NF-kappaB reporter; 0.69% of 350,000 active; AID 504558; inhibition, % at 12.5 µM; LMP1-induced NF-kappaB luciferase reporter cells, luminescence; in the data active = inhibition above about 41%;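 note: 0% = neutral control wells and 100% = reference inhibitor control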
HIV Env fusion – blocks HIV Env-driven cell-cell fusion. HeLa-JRFL Env/CEM21 cell fusion, luciferase. inhibition, % at 12.3 µM. 1.1% of 360,000 active. AID 651610;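 active = mean replicate inhibition score of at least 50 and every replicate individually at or above 50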;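 note: 0% = plate neutral controls and 100% = maraviroc near 300 nM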
PAX8 reporter – lowers PAX8-driven luciferase in RMG-I cells; RMG-I TPO-luciferase reporter, SteadyGlo, 24 h; inhibition, % at 12.6 µM; 1.2% of 360,000 active; AID 652154;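 active = mean replicate inhibition at least 60% with every replicate also reaching 60%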;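 note: luciferase light reporting Pax8 driven TPO promoter activity; plate controls were median of neutral control wells for no effect and mitoxantrone controls for full effect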
Starred values were filed as active, the others as inactive; i = inactive; x = not tested or not shown; ! = a repeat was not active; [ ] = remark or other dose.

SMILES	NSD2 inh	Shn3 inh set2	N-glyco inh	LMP1 NFkB inh	HIV Env fusion	PAX8 reporter
COc1ccc(C[C@@H]2OC3(C=CC(=O)C=C3)O[C@H]2Cc2ccc(OC)cc2)cc1	0	94*	-20	79*	x	x
O=C(C[C@@H]1CC[C@H]2[C@@H](COC[C@H](O)CN2C(=O)c2cnccn2)O1)NCc1ccccc1	x	x	x	x	x	-14
COc1ccc([Si](C)(C)[C@@H]2[C@@H](CCO)O[C@]3(C(=O)N(c4ccccc4)c4ccccc43)[C@H]2C)cc1	x	x	x	x	49[16.7 µM]	93*
COc1cc(NS(C)(=O)=O)ccc1Nc1c2ccccc2nc2ccccc12	x	92*	-7	57*	-15	71*
CCOC(=O)C1=C(CC)Nc2ccccc2N=C1NC(=O)c1oc2ccccc2c1C	-3	57	-10	-4	-6	64*
CCc1ccc(/C=C/C(=O)C2C(=O)c3ccccc3C2=O)cc1	x	-31	-5	51*	-96	x
CC(=O)N(C)C[C@H]1Oc2ncc(C#Cc3ccccc3)cc2C(=O)N([C@H](C)CO)C[C@H]1C	x	x	x	x	3[16.7 µM]	x
C[C@@H]1CN([C@@H](C)CO)C(=O)c2cc(NC(=O)Nc3ccccc3)ccc2O[C@H]1CN(C)S(=O)(=O)c1ccc(F)cc1	x	x	x	x	4[16.7 µM]	x
COc1ccc(/C=C2\CCC/C(=C\C=N\N(C)C)C2=O)cc1	11	5	9	-28	-23	-20
CN1C(=O)c2cc(NC(=O)c3cscn3)ccc2OC[C@@H]2O[C@H](CC(=O)NCc3ccc(Cl)c(Cl)c3)CC[C@H]21	x	x	x	x	58*[16.7 µM]	8
COCC(=O)Nc1ccc2c(c1)[C@@H]1C[C@H](CC(=O)NCc3ccc(Cl)cc3)O[C@@H](CO)[C@@H]1O2	x	x	x	x	5[16.7 µM]	-3
C[C@H](CO)N1C[C@H](C)[C@@H](CN(C)C(=O)Nc2ccc(C(F)(F)F)cc2)Oc2ccc(NC(=O)CCC(F)(F)F)cc2CC1=O	x	x	x	x	0[16.7 µM]	2
CO[C@@H]1CN(C)C(=O)c2ccc(NC(=O)c3ccc(F)cc3)cc2OC[C@H](C)N(C(C)=O)C[C@H]1C	x	x	x	x	x	-7
COc1ccccc1N1CCN(C(=O)CSc2nnc3n2C(C)(C)Cc2ccccc2-3)CC1	3	80	-2	7	74*	x
CCc1ccc(NC2=CC(=O)C(=O)c3ccccc32)cc1	10	33	-19	-29	6	-103
COc1ccc(C(=O)N/N=C/c2cc(Br)ccc2O)cc1OC	-2	91*	-6	11	17	82*
CN1C(=O)c2cc(NC(=O)Cc3cccs3)ccc2OC[C@H]2O[C@@H](CC(=O)O)CC[C@@H]21	x	x	x	x	x	-13
C[C@@H]1CN([C@@H](C)CO)S(=O)(=O)c2ccc(/C=C/c3ccccc3)cc2O[C@H]1CN(C)C(=O)CN1CCOCC1	x	x	x	x	x	-29
COc1ccc(S(=O)(=O)Nc2ccc3c(c2)C(=O)N([C@H](C)CO)C[C@@H](C)[C@H](CN(C)S(=O)(=O)c2ccc(C)cc2)OCCCC[C@@H](C)O3)cc1	x	x	x	x	-19[16.7 µM]	67*
O=C(Nc1nc(-c2ccccn2)cs1)c1ccc(Br)s1	2	93*	-4	87*	8	x
N#CC1=C(N)OC2=C(C(=O)CCC2)C12C(=O)N1CCCc3cccc2c31 (stereo not drawn)	x	16	1	84*	x	x
COc1ccc(-c2cn(-c3ccccc3)c(=S)[nH]2)cc1OC	15	-44	-12	-12	62*	-5
Cc1ccc(S(=O)(=O)Nc2ccc3c(c2)C(=O)N([C@@H](C)CO)C[C@H](C)[C@@H](CN(C)S(=O)(=O)c2ccc(Cl)cc2)OCCCC[C@H](C)O3)cc1	x	x	x	x	34[16.7 µM]	53
COCC#Cc1ccc2c(c1)O[C@H](CN(C)CC1CCCCC1)[C@H](C)CN([C@H](C)CO)S2(=O)=O	x	x	x	x	15[16.7 µM]	x
C=CCN1C(=O)[C@@]2(O[C@@H](CCO)[C@H]([Si](C)(C)c3ccc(OC)cc3)[C@H]2C)c2cc(N3CCC3=O)ccc21	x	x	x	x	14[16.7 µM]	31
SMILES	NSD2 inh	Shn3 inh set2	N-glyco inh	LMP1 NFkB inh	HIV Env fusion	PAX8 reporter
O=C(/C=C/c1ccccc1Cl)c1ccc(O)cc1	16	-9	30*	3	1	-58
Cc1cccc(C)c1NC(=O)CNC(=O)C12CC3CC(CC(O)(C3)C1)C2	0	-3	0	0	0	-4
Cc1cc(N=Cc2c(O)n(-c3ccc(C)c(C)c3)c(=O)c3ccccc23)no1	0	x	x	x	8	25
CN1C(=O)c2cc(NS(=O)(=O)c3ccc(Cl)cc3)ccc2OC[C@@H]2O[C@H](CC(=O)N3CCc4ccccc4C3)CC[C@@H]21	x	x	x	x	-2[16.7 µM]	61*
C=C/C(C)=C/CC1C(=C)CCC2C(C)(C(=O)O)CCCC12C (stereo not drawn)	x	-23	1	0	x	x
C[C@H](NC(=O)C[C@H]1CC[C@H]2[C@@H](COC[C@H](O)CN2Cc2cc(F)ccc2F)O1)c1ccccc1	x	x	x	x	5[16.7 µM]	11
CCCN(CC1CC1)c1nc(C)nc(Nc2c(Cl)cc(Cl)cc2Cl)c1Cl	x	21	-4	78*	-2	1
CCc1ccc(S(=O)(=O)/N=C2\C=C(Nc3ccc(C(=O)O)cc3)C(=O)c3ccccc32)cc1	x	-14	4	0	73*	93*
Cc1noc(C)c1NC(=O)N(C)C[C@@H]1Oc2ccc(NS(=O)(=O)c3c(C)noc3C)cc2CC(=O)N([C@H](C)CO)C[C@@H]1C	x	x	x	x	-2[16.7 µM]	-15
CC1(C)Cc2c(ccc3ccccc23)C(=O)N1	-6	-25	-10	16	80*	x
CN(C)CC(=O)Nc1ccc2c(c1)[C@H]1C[C@@H](CC(=O)NC3CCCCC3)O[C@@H](CO)[C@H]1O2	x	x	x	x	-7[16.7 µM]	-7
O=C(C[C@@H]1CC[C@@H]2[C@H](COC[C@@H](O)CN2C(=O)Cc2ccccc2)O1)NC1CCCC1	x	x	x	x	x	8
O=c1[nH]c(Nc2ccc(F)cc2)cc2ccccc12	97*	-25	8	-5	-13	x
Cc1ccc(CC2S/C(=C(/C#N)C(=O)NCc3ccco3)N(c3ccccc3)C2=O)cc1 (stereo not drawn)	-5	12	1	4	x	x
CC(=O)N1CCCCN2[C@H](CO)[C@H](c3ccc(-c4cccc(C(=O)N(C)C)c4)cc3)[C@@H]2C1	x	x	x	x	x	-20
C=CC[C@]12CCc3ccccc3C1N(c1ccc(C(=O)OCC)cc1)C2=O (stereo partly drawn)	x	26	-4	1	61*	12
Cc1ccc(-c2nc(C)sc2CC(=O)OCC(=O)Nc2cccc([N+](=O)[O-])c2)cc1	-1	-15	1	-7	x	109*

Screening data deposited in PubChem by Broad Institute.
